Screening results: PubChem BioAssay, The Scripps Research Institute Molecular Screening Center
Sampled rows, rich in hits. Any-hit rate of the full collection: about 4.1%.
ssDAF12 agonist = S. stercoralis DAF-12 nuclear receptor activators, primary screen, cell-based, luminescence, HEK293, GRIP1 co-expression, lit1-tk-luc | Nuclear hormone receptor DAF-12 (Strongyloides stercoralis) | HEK293 ssDAF-12/GRIP1 lit1-tk-luc reporter; % of 3 µM dafachronic acid response | activation, % at 6.8 µM | 370,000 compounds, 1% hits | AID 652126, 2013;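 active = activation above the mean over all tested compounds plus 3 SD, cut at about 0.9% in these data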;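 also: 0% = DMSO-only wells and 100% = 3 µM delta7-dafachronic acid wells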
hcDAF-12 act = H. contortus DAF-12 nuclear receptor activators, primary screen, cell-based, luminescence, HEK293, lit1-tk-luc reporter. HEK293 hcDAF-12 lit1-tk-luc reporter; 0% DMSO, 100% Δ7-dafachronic acid. AID 652067, 2013. activation, % at 6.8 µM. 370,000 compounds, 1.4% hits;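 active = activation above the mean of all tested compounds plus 3 SD, cut at about 5.5% in these data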;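 also: 100% = response to 3 µM Δ7-dafachronic acid high control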
DAX1 inh-1 = DAX1 (NR0B1) inhibitors, primary screen, cell-based, HEK293, Gal4-DAX1, luciferase luminescence; Nuclear receptor subfamily 0 group B member 1 (Homo sapiens), P51843; HEK293 Gal4-DAX1 luciferase reporter; inhibition, % at 6.75 µM; 340,000 compounds, 0.99% hits;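 active = inhibition above the mean over all tested compounds plus 3 SD, cut at about 4.2% in these data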;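 also: 0% = DAX1-transfected cells with DMSO and 100% = empty-vector control cells with DMSO; inhibition shows as a rise in luminescence from relieved DAX1 repression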
hgDAF-12 ag = H. glycines DAF-12 receptor agonists, primary screen, cell-based, luminescence, HEK293, GAL4 fusion, UAS-luciferase. HEK293 GAL4-hgDAF12 UAS-luciferase reporter, agonist luminescence; normalized to butyrate control. AID 687014, 2013. Nuclear hormone receptor DAF-12 (Heterodera glycines), GAL4 fusion. activation, % at 6.8 µM. 370,000 compounds, 1.8% hits;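 active = activation above a cutoff set at the mean of all screened compounds plus 3 SD, cut at about 10% in these data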;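 also: 0% = DMSO wells and 100% = sodium butyrate wells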
DAX1 inh-2 = DAX1 (NR0B1) inhibitors on StAR promoter, primary screen, cell-based, luminescence, SF-1 (NR5A1), full-length DAX-1; 370,000 compounds, 1.1% hits; inhibition, % at 6.8 µM; HEK293T StAR-luciferase reporter, SF-1/DAX-1 repression relief; AID 652010, 2013;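 active = inhibition above the mean over all tested compounds plus 3 SD, cut at about 3.6% in these data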;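 also: 0% = DAX-1 cells with DMSO and 100% = cells lacking DAX-1 with DMSO; higher inhibition means more luminescence from relief of DAX-1 repression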
LXRb hcDAF ctr = LXR agonists, Gal4 luciferase reporter, confirmation, counter-screen for hcDAF-12 agonist project, cell-based, luminescence, HEK293, H. contortus campaign. shares compounds with hcDAF-12 act. HEK293 Gal4-LXR tk-luc reporter, 24 h; normalized: DMSO 0%, positive control 100%. activation, % at 6.8 µM. 3,400 tested, under 10 active. AID 743027, 2013;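 active = mean percent activation of the reporter above a cutoff set as the average over tested compounds plus their standard deviation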
Target sequence (P55055 whole entry, looked up, the tested form may be a part): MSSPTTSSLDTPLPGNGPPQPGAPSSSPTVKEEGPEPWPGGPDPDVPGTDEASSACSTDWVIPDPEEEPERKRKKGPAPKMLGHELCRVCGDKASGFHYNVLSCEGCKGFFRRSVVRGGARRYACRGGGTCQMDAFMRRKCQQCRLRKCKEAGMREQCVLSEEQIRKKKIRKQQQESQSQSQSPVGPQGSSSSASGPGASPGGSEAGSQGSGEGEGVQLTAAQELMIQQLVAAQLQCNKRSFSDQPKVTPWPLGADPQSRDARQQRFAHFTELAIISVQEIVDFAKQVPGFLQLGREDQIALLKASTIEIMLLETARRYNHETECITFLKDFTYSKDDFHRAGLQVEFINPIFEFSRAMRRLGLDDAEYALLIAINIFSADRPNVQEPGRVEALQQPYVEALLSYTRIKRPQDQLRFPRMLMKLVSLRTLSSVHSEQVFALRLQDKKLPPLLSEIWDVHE
hcDAF12 conf = H. contortus DAF-12 receptor agonists, confirmation, cell-based, luminescence, HEK293, lit1-tk-luc, triplicate | shares compounds with hcDAF-12 act | HEK293 hcDAF-12 lit1-tk-luc reporter; % of Δ7-dafachronic acid response | activation, % at 6.8 µM | 3,400 compounds, 61% hits | AID 743032, 2013;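 active = mean activation across triplicate tests above the threshold derived from the earlier primary screen, cut at about 5.5% in these data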;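 also: 0% = DMSO only wells and 100% = 3 µM Δ7-dafachronic acid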
The depositor's hits bear a star; . = no result given.

SMILES | ssDAF12 agonist | hcDAF-12 act | DAX1 inh-1 | hgDAF-12 ag | DAX1 inh-2 | LXRb hcDAF ctr | hcDAF12 conf
Cc1ccccc1Cn1cc(CN2[C@@H](C)COc3cc(Br)ccc3S2(=O)=O)nn1 | -2 | 1 | . | -1 | -1 | . | .
Cc1ccc2nc3c(nc2c1)-c1ccccc1C3=O | 1.4* | 11* | 1 | 4 | 1 | 0 | 6.2*
COc1ccccc1C(=O)NNC(=O)c1ccccc1Br | 1 | 8.4* | 1 | 5 | 0 | 0 | 2
CC(C)CN1C(=O)N2CCc3ccccc3C2CS1(=O)=O (stereo not given) | -1 | 0 | . | 3 | 1 | . | .
Cc1nc2ccc(NC(=O)COc3ccccc3C)cc2s1 | -1 | -1 | 1 | 1 | 0 | . | .
CCCCON1C(=O)c2cccc3cccc(c23)C1=O | 0 | 9.6* | 0 | 3 | 0 | 0 | 7.4*
Cc1cccc(OCC(=O)Nc2ccc3c(c2)nc(CCN2CCC(C)CC2)n3C)c1 | -1 | 1 | 0 | -3 | 0 | . | .
CC1CCCCN1CCCNC(=O)c1ccc(Br)cc1 (stereo not given) | -1 | 0 | -1 | 2 | 0 | . | .
Cc1ccc(C(=O)Nc2ccc3ccccc3c2)cc1 | -1 | 3 | -7 | -2 | 0 | . | .
O=C(C[n+]1ccc(C(=O)N/N=C/c2ccc(OCc3ccccc3)cc2)cc1)c1ccccc1 | 0 | 7.5* | 0 | 5 | 0 | 0 | 2
O=C(/C=C/c1ccco1)NC(=S)Nc1ccccc1O | 0 | 6.8* | . | 3 | 0 | 0 | 5
Clc1ccccc1-c1nc(-c2ccccc2)n[nH]1 | 1 | 15* | 4 | 12* | 3 | 1 | 6.6*
Cc1cccc(-c2cccc3c4c([nH]c23)[C@@H]2C[C@H](N(C)C(=O)Nc3ccccc3C)[C@H]([C@H](C)O)CN2CC4)c1 | 0 | -3 | . | 3 | 0 | . | .
CC(C)(C)c1ccc(/C=C/C(=O)NC2=NCCS2)cc1 | 0 | 6.6* | -1 | 7 | 4 | 1 | 5.7*
Clc1nnc(N/N=C/c2ccccc2)c2ccccc12 | 1.2* | 7.3* | 1 | 7 | 1 | 1 | 11*
O=S1(=O)CC2c3ccc(F)cc3CN2CN1Cc1ccc(F)cc1 (stereo not given) | 0 | 1 | . | 2 | 0 | . | .
CC(C)c1cc(C(=O)Nc2cc(Cl)ccc2O)no1 | 0 | 2 | 2 | 9 | 3 | . | .
Nc1ccccc1-n1cccc1 | 1.6* | 15* | . | 7 | 0 | 0 | 5
O=C(Cn1cc(SCc2cccc(Cl)c2)c2ccccc21)N1CCOCC1 | 0 | 7.8* | 1 | 6 | 1 | 0 | 3
O=C(Nc1nc2ccccc2s1)c1cc2c(s1)-c1ccccc1OC2 | 0 | -1 | 3 | 3 | 0 | . | .
Nn1c(SCC(=O)NC2CCCCC2)nnc1-c1cc(-c2ccc(F)cc2)n[nH]1 | -1 | -1 | . | 7 | 0 | . | .
CC(C)C(=O)Nc1ccc(NC(=O)c2ccccn2)cn1 | 0 | 6.7* | -2 | 9 | 2 | 1 | 4
Cc1ccc2c(c1)sc(=NC(=O)c1cccs1)n2C | 1.6* | 7.9* | -4 | 15* | 2 | 1 | 23*
COC(=O)[C@]12C[C@H](CC(=O)NCc3cccc4ccccc34)C(=O)N(Cc3ccco3)C1=C[C@H](COCc1ccccc1)O[C@@H]2C | 0 | -1 | . | 1 | -1 | . | .
CCCCNc1cnn(-c2ccccc2)c(=O)c1Cl | -1 | 3 | 3 | 2 | 1 | . | .
CCc1ccc(C2c3[nH]c4ccccc4c3CCN2C(=O)CN2CCN(CC)CC2)cc1 (stereo not given) | 1 | 8.5* | -1 | 0 | 0 | 0 | 4
